Test results as given in PubChem BioAssay AID485364 (National Center for Advancing Translational Sciences (NCATS), 2010).
Several values for one entry are separate records, joined by “and”; a condition that tells them apart may be missing. Equal entries are not always repeated. The campaign covered roughly 360,000 compounds. About 11,000 (3.1%) were called active. Roughly 4% stayed inconclusive and do not appear here. Many of the other results were omitted from the sample, so actives are more common in it than they were. A number with no mark means an inactive call. The call rests on the fitted dose curve; in most records, active means well fitted inhibition curve with a large enough effect; inconclusive means small, poorly fitted or top-dose-only effect; inactive means no such curve, though single readings can be large or run the other way.

These compounds were tested against Schistosoma mansoni thioredoxin glutathione reductase (TGR) (UniProt Q962Y6) (assay: qHTS Assay for the Inhibitors of Schistosoma Mansoni Peroxiredoxins). Settings: purified TGR, DTNB reduction, TNB absorbance 405 nm; series mostly up to 114 µM; activity change, negative = inhibition: at the top concentration.
Procedure, shortened: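 First, TGR (20 nM dispensed) and NADPH were mixed with compound. Second, a 15 min room-temperature incubation followed. Third, further NADPH and then DTNB were added to start the reaction. Finally, TNB absorbance was monitored kinetically.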
Further: nearly all actives have a fitted effect of over 60% in size.
On the % scale 0 is the no-effect control and ±100 the full control effect; potency means the concentration at half of the fitted maximal effect.

Row | Compound | activity change, negative = inhibition [%] | Potency
1 | COc1ccc(C(CC(=O)N2CCN(c3ccccc3)CC2)c2c(O)cc(OC)cc2OC)cc1 (configuration not stated) | -0.401 | –
2 | CCOc1ccc(NC(=O)c2cnn(-c3ccccc3)c2-n2cccc2)cc1 | -1.01 | –
3 | Cc1ccc(S(=O)(=O)N(Cc2nc(-c3ccc(Cl)cc3)no2)C2CCCCC2)cc1 | 10.4 | –
4 | CN(C(=O)c1ccc2c(c1)N(Cc1cccc(Cl)c1)C(=O)c1ccccc1S2=O)C1CCCCC1 (configuration not stated) | 13.3 | –
5 | Oc1c(Cl)cc(Cl)cc1/C=N/c1ncn[nH]1 | – | 20 µM (active)
6 | CCSc1nc(O)c(C(c2cccc(OC)c2)c2c(O)nc(SCC)[nH]c2=O)c(=O)[nH]1 | – | 5.01 µM (active)
7 | CCOc1ccccc1N(C)C(=O)c1cc2c(s1)-c1ccccc1OC2 | 0.733 | –
8 | O=C(COC(=O)[C@H](Cc1ccccc1)NC(=O)c1cccs1)Nc1cc(F)ccc1F | 2.43 | –
9 | COc1ccc(CC(=O)Nc2nnc3n2CCS3)cc1OC | -0.169 | –
10 | Cc1cc(C(=O)COC(=O)CNC(=O)c2ccc(F)cc2)c(C)n1Cc1ccco1 | -4.25 | –
11 | Cc1cccc(N2CCN(C(=O)CCSCc3ccccc3F)CC2)c1C | 11.4 | –
12 | CSc1ccccc1NC(=O)CCS(=O)(=O)c1nc(-c2cccs2)cc(C(F)(F)F)n1 | – | 12.6 µM (active)
13 | COc1cccc(OCC(=O)NNC(=O)c2cnccn2)c1 | 3.38 | –
14 | CCc1ccc(S(=O)(=O)c2nnn3c2nc(NCc2ccccc2OC)c2cc(Cl)ccc23)cc1 | 8.14 | –
15 | COc1ccc(-n2c(SCC(=O)NCc3cccs3)nnc2-c2ccoc2C)cc1 | – | 39.8 µM (active)
16 | COc1ccc(C2C(C(C)=O)=C(O)C(=O)N2c2nccs2)cc1 (configuration not stated) | -6.73 | –
17 | COc1ccc(C(=O)NCc2nnc(SCCOc3ccccc3)n2C)cc1 | 12.1 | –
18 | COc1cc(Cn2c(N)c(C(=O)NCc3ccco3)c3nc4ccccc4nc32)cc(OC)c1OC | – | 7.08 µM (active)
19 | CCN(CCCNC(=O)Cn1ncc2c([nH]c3ccccc32)c1=O)c1cccc(C)c1 | -0.871 | –
20 | CCOC(=O)c1ccc(NC(=O)CS(=O)(=O)c2cn(CC)c3ccccc23)cc1 | 1.35 | –
21 | Cc1oc2ncnc(N3CCOCC3)c2c1C(=O)NCCc1ccccc1 | 0.044 | –
22 | O=C(Nc1ccc(C(=O)OCc2cc(=O)n3nc(C4CC4)sc3n2)cc1)c1ccc(F)cc1 | -6.43 | –
23 | CCOc1ccc(C(C)NC(=O)CN2C(=O)NC3(CCCCC3)C2=O)cc1OCC (configuration not stated) | 1.76 | –
24 | Cc1nc2nc(SCC(=O)NCc3ccco3)nn2c(C)c1Cc1ccccc1 | – | 20 µM (active)
25 | O=C(c1ccc2c(c1)N(Cc1ccccc1)C(=O)c1ccccc1S2(=O)=O)N1CCCC1 | 0.183 | –

Row | Compound | activity change, negative = inhibition [%] | Potency
26 | O=C(Cc1ccccc1)NNC1CC(=O)N(c2ccc(Br)cc2)C1=O (configuration not stated) | -13.2 | –
27 | O=C(Cn1c[n+](CC(=O)c2ccc([N+](=O)[O-])cc2)cn1)c1ccc([N+](=O)[O-])cc1 | – | 10 µM (active) and 44.7 µM (active)
28 | Nc1nc(SCC(=O)Nc2ccc(Cl)c([N+](=O)[O-])c2)n[nH]1 | -2.15 | –
29 | C/C(=N\N1CCN(Cc2ccc(C)cc2)CC1)c1ccco1 | 2.61 | –
30 | Cc1cc(Br)ccc1NC(=O)Cn1cnc2sc(C)c(S(=O)(=O)N3CCN(C)CC3)c2c1=O | -2.56 | –
31 | O=C(CSc1cccc2cccnc12)N/N=C/c1cccnc1 | 10.9 | –
32 | COc1ccc(Cl)cc1S(=O)(=O)N1CCC(c2ccncc2)CC1 | -0.887 | –
33 | CN(Cc1ccccn1)Cc1nc(-c2ccc(Cl)cc2)no1 | – | 28.2 µM (active)
34 | COc1ccc(CCN2C(=O)c3oc4cc(C)cc(C)c4c(=O)c3C2c2ccccc2F)cc1OC (configuration not stated) | -9.97 | –
35 | Cc1nc2nc(SCC(=O)N(Cc3ccccc3)C(C)C)nn2c(C)c1Cc1ccccc1Cl | -0.675 | –
36 | C=CCn1c(CNC(=O)c2ccco2)nnc1SCC(=O)c1ccc(OC)cc1 | -29.4 | –
37 | Cc1cc(NC(=O)COn2nnc3ccccc32)no1 | 0.17 | –
38 | CCOC(=O)C1CCCN(C(=O)Cn2ncc3c(C)n(Cc4ccc(F)cc4)c(C)c3c2=O)C1 (configuration not stated) | -6.64 | –
39 | COc1ccc(CCNc2ncnc3c2cnn3-c2ccc(C)cc2)cc1 | -0.478 | –
40 | O=C(CSc1cn(CC(=O)N2CCOCC2)c2ccccc12)Nc1ccccc1 | 11.4 | –
41 | COc1ccc(Cl)cc1-n1c(CCC(=O)O)ccc1-c1ccc(C)cc1 | – | 39.8 µM (active)
42 | Cc1cc(O)c(C(c2ccccc2)N2CCN(c3ccccc3F)CC2)c(=O)n1Cc1ccco1 (configuration not stated) | – | 3.16 µM (active)
43 | COc1cccc(CNCc2c(C(=O)O)n(Cc3ccc(C)cc3)c3cc(C)ccc23)c1OC | 5.78 | –
44 | COc1ccc2c(c1)Cc1sc(NC(=O)c3ccccc3Br)nc1-2 | -24.5 | –
45 | COc1ccccc1CNCc1ccc(C(=O)O)s1 | 0.691 | –
46 | Cn1cnc([N+](=O)[O-])c1Sc1ccccc1 | – | 50.1 µM (active)
47 | Fc1ccccc1Oc1ncnc2c1oc1ccccc12 | -1.96 | –
48 | Cc1ccc(C(=O)Cn2cccn2)cc1 | 2.69 | –
49 | O=C(NCc1ccccc1Cl)C1=Cc2cc(Br)ccc2OC1 | 1.09 | –
50 | O=C(CCc1nc(CN2CCN(S(=O)(=O)c3ccc(Cl)cc3)CC2)no1)N1CCCCC1 | -8.24 | –

Row | Compound | activity change, negative = inhibition [%] | Potency
51 | O=C(C1CC1)N1CCc2cc(Br)cc(S(=O)(=O)N3CCN(c4ccccc4F)CC3)c21 | 2.49 | –
52 | CCOC(=O)c1c(NC(=O)CSc2nnc(CN3CCOCC3)n2C)sc2c1CCCC2 | -34.2 | –
53 | O=C(NCC(c1cccnc1)N1CCc2ccccc21)c1cccc(C(F)(F)F)c1 (configuration not stated) | -3.75 | –
54 | O=C(c1ccccc1F)N1CCC(c2nc3c(nnn3Cc3cccc(F)c3)c(=O)[nH]2)CC1 | 5.51 | –
55 | c1ccc(-c2nccc(-c3ccc(-n4cnc5ccccc54)cc3)n2)nc1 | 3.5 | –
56 | CC(C)c1c(O)nc(SCCOc2ccc(Cl)cc2)[nH]c1=O | 0.293 | –
57 | COc1ccc(C(=O)CSc2nnc(COc3ccccc3)n2Cc2ccco2)cc1 | – | 39.8 µM (active)
58 | CCCCN=C1N/C(=C\c2ccco2)C(=O)N1c1ccccc1 | – | 20 µM (active)
59 | c1ccc(-n2nnnc2N2CCOCC2)cc1 | -1.12 | –
60 | C=CCOc1cccc(C2C(C(=O)c3ccc(C)o3)=C(O)C(=O)N2c2nnc(C)s2)c1 (configuration not stated) | – | 28.2 µM (active)
61 | Cc1cc(C)cc(OCC(=O)Nc2nc(-c3ccc(F)cc3)ns2)c1 | 6.53 | –
62 | CCOC(=O)C1(CCc2ccccc2)CCN(Cc2ccco2)CC1 | -14.5 | –
63 | CCOc1ccc(C(C)=O)cc1COC(=O)CNC(=O)c1cccs1 | – | 11.2 µM (active)
64 | CCc1nc(-c2cc(S(=O)(=O)N3CCN(c4ccc(OC)cc4)CC3)ccc2OC)no1 | 3.63 | –
65 | CCOC(=O)c1cccc(NC(=O)C(Cc2ccccc2)NS(=O)(=O)c2cccc3nsnc23)c1 (configuration not stated) | 3.11 | –
66 | CN(C)c1nc(N(C)C)nc(N(C#N)CCCl)n1 | – | 1 µM (active)
67 | COc1cc(Cl)c(C)cc1NC(=O)CSc1nnc(-c2cccnc2)n1Cc1ccco1 | – | 44.7 µM (active)
68 | CCC/C=C(\CCC)C(NC(=O)Cc1ccccc1)c1ccc(C(=O)OC)cc1 (configuration not stated) | -12.9 | –
69 | COc1ccc(-c2cn3c(n2)sc2cc(C(=O)Nc4ccccc4F)ccc23)cc1 | -4.9 | –
70 | O=C(NCc1ccccc1)C1=C[C@@H](c2ccc(C(F)(F)F)cc2)C[C@@H](OCc2ccc(CO)cc2)O1 | -28.1 | –
71 | CN1c2ccc(Cl)cc2-c2nc(SCC(=O)Nc3cc(F)ccc3F)ncc2S1(=O)=O | 0.619 | –
72 | COc1ccc(N(C)C(=O)C2CCN(S(=O)(=O)c3cc(Br)cc4c3N(C(C)=O)CC4)CC2)cc1 | 4.51 | –
73 | CCSc1nc(C)c(CCOc2cccc(C)c2)c(=O)[nH]1 | -7.91 | –
74 | CCOc1ccc(CCNC(=O)c2c(C)oc3ncn(C)c(=O)c23)cc1 | 0.186 | –
75 | CCOc1ccccc1NC(=O)CSc1ncc(S(=O)(=O)c2ccc(C(C)(C)C)cc2)c(=O)[nH]1 | -1.94 | –

Row | Compound | activity change, negative = inhibition [%] | Potency
76 | C/C=C(\C)C(=O)N1CC2(CC(c3cccc(NC(=O)CCCCC)c3)=NO2)C[C@@H]1C(N)=O (some centres not stated) | -7.23 | –
77 | COc1ccc2c(C(=O)c3ccc(C)cc3)n(CCC(N)=O)[n+]([O-])c2c1 | 7.84 | –
78 | CCOc1c(CNCc2ccc(C(=O)O)cc2)cccc1OC | -2.21 | –
79 | CCOC(=O)c1c(N)n(-c2cccc(C)c2C)c2nc3ccccc3nc12 | 1.92 | –
80 | Cc1c(CNCCc2ccccc2)c(C(=O)O)c(C)n1-c1ccccc1 | – | 44.7 µM (active)
81 | Cn1nc(-c2ccccc2)c(-c2ccccc2)c(C(=O)Nc2ccc(S(N)(=O)=O)cc2)c1=O | 0.051 | –
82 | Cc1ccc(CNC(=O)CCc2c(C)nc3nc(CNC(=O)OC(C)(C)C)nn3c2C)cc1 | -4.1 | –
83 | Cc1ccc(N(C)C(=O)C2CCN(S(=O)(=O)c3ccc4c(c3)CCCN4C(=O)C3CCC3)CC2)cc1 | -0.86 | –
84 | Cn1c(-c2ccc(F)cc2)cnc1SCC(=O)NCc1ccco1 | – | 31.6 µM (active)
85 | CCC(C)(C)n1nnnc1C(c1ccc(OC)c(OC)c1)N1CCN(C(=O)c2ccco2)CC1 (configuration not stated) | -29.5 | –
86 | CCn1c(=O)c(=O)[nH]c2c(=O)oc3ccc(S(=O)(=O)Nc4ccc(OC)cc4)cc3c21 | – | 35.5 µM (active)
87 | COc1ccc(NC(=O)CSc2nc3ccccc3n2CC(=O)N2CCCCC2C)cc1 (configuration not stated) | 8.71 | –
88 | CCCCNC(=O)C1CCCN(c2nnc(C)c3c(C)n(-c4ccc(Cl)cc4)nc23)C1 (configuration not stated) | -3.38 | –
89 | CCOc1cccc(CC(=O)N2CCc3c([nH]c4ccccc34)C2c2ccc(F)cc2)c1OCC (configuration not stated) | 4.64 | –
90 | COC(=O)C(CC(=O)Nc1cc(C)ccc1C)Nc1ccccc1OC (configuration not stated) | -24.7 | –
91 | O=c1n(Cc2cccc(C(F)(F)F)c2)c2ccccc2c2nc(-c3ccccc3)nn12 | 8.09 | –
92 | O=S(=O)(c1ccc(Cl)cc1)c1nnn2c1nc(NC1CCCC1)c1sccc12 | 2.43 | –
93 | Cc1ccn2c(Nc3ccc4c(c3)OCCO4)c(-c3ccc(C)s3)nc2c1 | 4.83 | –
94 | COc1ccc(C(=O)COC(=O)CNC(=O)c2cccs2)cc1Br | -32.3 | –
95 | CCCNC(=O)NCc1ccc(N2CCCC2=O)cc1 | 2.65 | –
96 | COc1ccccc1C(c1nnnn1CC1CCCO1)N1CCN(c2ccccc2)CC1 (configuration not stated) | -1.2 | –
97 | CCOc1ccccc1NC(=O)NC1CCCCCCC1 | -7.77 | –
